Measured values taken from ChEMBL document CHEMBL1157539, “Thousands of chemical starting points for antimalarial lead identification” (Nature, 2010).
Several values for one entry are separate records, joined by “and”; a condition that tells them apart may be missing. Equal entries are not always repeated.

system: Plasmodium falciparum; test: GSK_TCMDC: Inhibition of Plasmodium falciparum Dd2 in whole red blood cells, using parasite LDH activity as an index of growth. Test compounds present at 2uM; format: functional

Row | Structure (SMILES) | Inhibition
1 | C/C=C1/CN2CC[C@H]1C[C@H]2[C@H](O)c1ccnc2ccc(OC)cc12 | 45%
2 | N#Cc1c(Cl)cccc1Oc1ccc(S(=O)(=O)N2CCC(CN3CCC(c4c[nH]c5ccccc45)CC3)CC2)cc1 | 67%
3 | COc1ccccc1CNCC(O)c1cc(C(F)(F)F)ccc1C(F)(F)F (stereo not drawn) | 95%
4 | CCN1CC=C(c2c[nH]c3ccccc23)CC1 | 58%
5 | O=C(Nc1ccc(Cl)c(Cl)c1)N1CCC(CN2CCC(c3c[nH]c4ccccc34)CC2)CC1 | 69%
6 | O=C(NC1CCC(CN2CCC(c3c[nH]c4ccccc34)CC2)CC1)c1csc(-c2cccc(Cl)c2Cl)n1 (stereo not drawn) | 41%
7 | Cl.c1ccc2c(NCCCCCCCCCNc3c4ccccc4nc4ccccc34)c3ccccc3nc2c1 | 95%
8 | C=C[C@H]1CN2CC[C@H]1C[C@H]2[C@H](O)c1cc(/C=C/c2ccc(F)cc2)nc2ccc(OC)cc12.Cl | 99%
9 | COc1cc(C=CC(=O)NC2CCC(CN3CCC(c4c[nH]c5ccccc45)CC3)CC2)cc(OC)c1 (stereo not drawn) | 90%
10 | COc1cccc(/C=C/C(=O)NC2CCC(CN3CCC(c4c[nH]c5ccccc45)CC3)CC2)c1 (stereo not drawn) | 26% and 38%
11 | CC[C@H]1CN2CC[C@H]1C[C@H]2[C@H](O)c1cc(/C=C/c2ccc(F)cc2)nc2ccc(OC)cc12.Cl | 99%
12 | CC(C)CN1CCC(N(C)c2cc(NC(=O)c3cccc(F)c3)ccn2)CC1.O=C(O)C(F)(F)F | 10%
13 | COc1c(F)cc(CC(C)NCC(O)c2cccc(Cl)c2)cc1F.Cl (stereo not drawn) | 86%
14 | COCCNCc1cccc(-c2ccccc2CN(C(=O)Nc2ccccc2)C2CCN(Cc3ccccc3)CC2)c1.O=C(O)C(F)(F)F | 51%
15 | O=C1c2ccccc2CCC1CCN1CC=C(c2c[nH]c3ccccc23)CC1 (stereo not drawn) | 83%
16 | CC(=O)C1(c2ccccc2)CCN(CCC2(c3ccc(Cl)c(Cl)c3)CN(C(=O)C3CCCCC3)CCO2)CC1 (stereo not drawn) | 99%
17 | Cc1ccc(CC(C)NCC(O)c2cccc(C#N)c2)cc1 (stereo not drawn) | 86%
18 | Oc1ccccc1CNCC(O)c1cc(C(F)(F)F)cc(C(F)(F)F)c1 (stereo not drawn) | 100%
19 | O=C(/C=C/c1cc([N+](=O)[O-])ccc1Cl)NC1CCC(CN2CCC(c3c[nH]c4ccccc34)CC2)CC1 (stereo not drawn) | 94%

Row | Structure (SMILES) | Inhibition
20 | O=C(/C=C/c1ccc(Cl)cc1)NC1CCC(CN2CCC(c3c[nH]c4ccccc34)CC2)CC1 (stereo not drawn) | 90% and 67%
21 | Cc1ccc(CC(C)NCC(O)c2cccc(C(F)(F)F)c2)c(C)c1.Cl (stereo not drawn) | 99%
22 | CC[C@H]1CN2CC[C@@H]1C[C@H]2[C@H](O)c1cc[n+]([O-])c2ccc(OC)cc12 | 1%
23 | O=C(CSc1ccc(Cl)cc1)NC1CCC(CN2CCC(c3c[nH]c4ccccc34)CC2)CC1 (stereo not drawn) | 21%
24 | COc1ccc(CCNCc2ccc3nc(N)c(C)cc3c2)cc1.Cl | 15%
25 | COc1ccc2nc(-c3ccc(F)cc3)cc([C@@H](O)[C@@H]3C[C@@H]4CCN3CC4C=NO)c2c1 (stereo partly drawn) | 94%
26 | CCN1CCC2(c3cccc(OC)c3)Cc3nc4ccccc4c(-c4ccccc4)c3CC2C1 (stereo not drawn) | 98%
27 | O=C(O)/C=C\C(=O)O.OC1(c2ccc(Cl)c(C(F)(F)F)c2)CCN(CCOC2c3ccccc3CSc3ccc(Cl)cc32)CC1 (stereo not drawn) | 58%
28 | O=C(/C=C/c1ccc(Cl)c(Cl)c1)NC1CCC(CN2CCC(c3c[nH]c4ccc(O)cc34)CC2)CC1 (stereo not drawn) | 100% and 99%
29 | COc1cc(NC(=O)c2nn(CCCN3CCC4(CC3)C(=O)NCN4c3ccccc3)cc2-c2ccc(Cl)c(Cl)c2)cc(OC)c1OC | 75%
30 | CC[C@H]1CN2CC[C@@H]1C[C@H]2[C@H](O)c1cc(N2CCC(O)(c3ccccc3)CC2)nc2ccc(OC)cc12 | 98%
31 | CC[C@H]1CN2CC[C@@H]1C[C@H]2[C@H](O)c1cc(N2CCSCC2)nc2ccc(OC)cc12 | 98%
32 | C=C[C@H]1CN2CC[C@H]1C[C@H]2[C@H](O)c1ccnc2ccccc12 [CINCHONIDINE] | 3%
33 | CCCCCCCN1C2CCC1CC(CCOc1ccnc3ccc(OC)cc13)C2 (stereo not drawn) | 88%
34 | Cl.c1ccc2c(NCCCCCCNc3c4c(nc5ccccc35)CCCC4)c3c(nc2c1)CCCC3 | 51%
35 | CCOC(C(=O)OCC1CCCN1C)(c1ccccc1)c1ccccc1 (stereo not drawn) | 3%
36 | Cc1cc(-c2ncc[nH]2)ccc1-c1ccc(C(=O)N2CCc3cc4c(cc32)C2(CCN(C)CC2)CO4)cc1.Cl | 98%
37 | CN1CCC(N(C)c2nccc(N3CCN(Cc4cncn4Cc4ccccc4)CC3)n2)CC1 | 100%
38 | C[C@H](Cc1ccc(OCCCCCCOc2ccccc2)cc1)NC[C@H](O)c1cccc(Cl)c1.Cl | 99%
